Laboratory results published in PubChem BioAssay (Tox21).
Records with an inconclusive call do not appear. Activity calls are given as the source filed them. Unless noted, calls come from the whole dose curve. Where a SMILES comes first, the peptide text is derived from it.

Assay: qHTS assay to identify small molecule antagonists of the estrogen related receptor signaling pathway with the pleiotropic PPARgamma coactivator (PGC) from Tox21 10K library - cell viability counter screen (AID 1224840; active = well fitted cell-killing curve with a large enough effect in the repeat runs, not every such curve was filed as active; note: nearly all actives have a fitted effect of over 40% in size)
Conditions: PGC/ERR reporter cells viability, CellTiter-Fluor, 17.5 h; series mostly up to 92.4 µM; viability change, negative = cytotoxic: at the top concentration
How it was run: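 Step one, plate 2,000 PGC/ERR cells per well; step two, incubate 6 h at 37 C/5% CO2; step three, pin-transfer compounds; step four, incubate 17.5 h; step five, add CellTiter-Fluor and read fluorescence after 30 min.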
% is set by controls: 0 for no effect and ±100 for the full control effect.

Row | Compound | viability change, negative = cytotoxic
1 | CCCCCC(C)O (stereo not given) | 4.17% (inactive)
2 | Cc1ncc([N+](=O)[O-])n1CC(C)O (stereo not given) | 0.558% [at 42.5 µM] (inactive)
3 | CCCCC1CCC(O)CC1 (stereo not given) | -0.405% (inactive)
4 | CC(=O)c1cc(C)oc1C | 4.14% (inactive)
5 | Cc1c(C(=O)c2c[nH]n(C)c2=O)ccc(S(C)(=O)=O)c1C1=NOCC1 | -3.08% [at 42.5 µM] (inactive)
6 | CCC/C=C(\C=O)CC | 2.58% (inactive)
7 | CN1CCOC(c2ccccc2)c2ccccc2C1 (stereo not given) | 3.59% [at 42.5 µM] (inactive)
8 | CCCC(=O)Nc1ccc(OCC(O)CNC(C)C)c(C(C)=O)c1 (stereo not given) | 12.6% [at 42.5 µM] (inactive)
9 | CN(C)CCCCl | 10.8% (inactive)
10 | COc1c2occc2c(OC)c2c(=O)cc(C)oc12 | 12.3% [at 42.5 µM] (inactive)
11 | CO[C@@]1(NC(=O)Cc2cccs2)C(=O)N2C(C(=O)O)=C(COC(N)=O)CS[C@@H]21 | 8.84% [at 42.5 µM] (inactive)

Assay: qHTS assay to identify small molecule agonists of the hypoxia (HIF-1) signaling pathway - cell viability counter screen (AID 1224844); note: nearly all actives have a fitted effect of over 50% in size
Conditions: HRE-bla ME-180 viability, CellTiter-Glo luminescence, 17 h; series mostly up to 76.8 µM; activity change, negative = cytotoxicity: at the top concentration
How it was run: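 Tox21 10K compounds were added to HRE-bla ME-180 cells (0.5% dialyzed FBS) and incubated 17 hrs at 37C; ATP-based CellTiter-Glo luminescence then reported cell viability in the same wells.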

Row | Compound | activity change, negative = cytotoxicity
12 | CC(=O)N[C@@H](CO)C(=O)N[C@@H](CC(=O)O)C(=O)N[C@@H](CCCCN)C(=O)N1CCC[C@H]1C(=O)O (Ac-SDKP-OH) | 8.17% [at 35.3 µM] (inactive)
13 | CC(Oc1cc(Cl)ccc1Cl)C(=O)O (stereo not given) | 2.77% (inactive)
14 | OCC1CCC(CO)CC1 (stereo not given) | 1.16% (inactive)
15 | CCN(CC)CCN | 0.577% [at 35.3 µM] (inactive)
16 | COC(=O)/C=C\C(=O)O | -11.4% (inactive)
17 | CC(C)[C@H]1CC[C@H](C)C[C@@H]1O | -6.84% (inactive)
18 | CCOC(CN1CCN(CC(C)C(=O)c2ccccc2)CC1)c1ccccc1 (stereo not given) | 0.0048% [at 15.8 µM] (inactive)
19 | Cn1c(=O)c2[nH]c(Br)nc2n(C)c1=O | 1.35% [at 35.3 µM] (inactive)
20 | CCCSSCCC | 9.52% (inactive)
21 | CC1=C(O)C(=O)C(C)O1 (stereo not given) | 0.11% (inactive)
22 | CC(C)NCC(O)c1ccc2ccccc2c1 (stereo not given) | 9.24% [at 35.3 µM] (inactive)
23 | [O-][n+]1cccc(/C(Cl)=N/OC[C@@H](O)CN2CCCCC2)c1 | 4.55% [at 35.3 µM] (inactive)
24 | Cn1c(=O)c2c(ncn2CCO)n(C)c1=O | -0.788% [at 35.3 µM] (inactive)
25 | C=Cc1ccc(C(C)(C)C)cc1 | 3.7% (inactive)
26 | O=C(NCN1CCOCC1)c1cnccn1 | 0.527% [at 35.3 µM] (inactive)
27 | C=CCCCC | 0.246% (inactive)
28 | O=C(CCCl)NCCc1ccccc1 | 0.819% [at 35.3 µM] (inactive)
29 | C/C(CC(C)C)=N\O | 3.68% (inactive)
30 | CCCC(CC)c1ccccc1 (stereo not given) | 5.34% (inactive)
31 | COc1ccc2c(c1)c1c3n2CCN(C)C3=NCC1 | 8.32% [at 35.3 µM] (inactive)
32 | CCCCCC(C)O (stereo not given) | 5.99% (inactive)
33 | Cc1ncc([N+](=O)[O-])n1CC(C)O (stereo not given) | 6.91% [at 35.3 µM] (inactive)
34 | CCCCC1CCC(O)CC1 (stereo not given) | 2.77% (inactive)
35 | CC(=O)c1cc(C)oc1C | -20.1% (inactive)
36 | CN1CCOC(c2ccccc2)c2ccccc2C1 (stereo not given) | -2.36% [at 35.3 µM] (inactive)
37 | CCCC(=O)Nc1ccc(OCC(O)CNC(C)C)c(C(C)=O)c1 (stereo not given) | 12.2% [at 35.3 µM] (inactive)
38 | CN(C)CCCCl | -4.3% (inactive)
39 | COc1c2occc2c(OC)c2c(=O)cc(C)oc12 | 1.76% [at 35.3 µM] (inactive)
40 | CO[C@@]1(NC(=O)Cc2cccs2)C(=O)N2C(C(=O)O)=C(COC(N)=O)CS[C@@H]21 | -3.11% [at 35.3 µM] (inactive)
